# Assay results as given in PubChem BioAssay AID624351 (Southern Research Specialized Biocontainment Screening …, 2012).
# Out of some 2,400 compounds screened, about 1,400 (58%) were called active.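 Rule for the calls: active = inhibition of 30% or more at any tested dose; inconclusive = primary hits over the limit that were never retested; inactive = the rest.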 The set was probably picked from earlier hits. This is one part of the list.
# Assay: ADP Hunter readout inhibition without MgcRacGAP – biochemical, coupled enzyme counter-screen, artefact control for MgcRacGAP inhibitor project, dose response (AID 624351);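 note: signal is the ADP detection kit reading of free GDP without any GAP enzyme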
# Conditions: fluorescence, no MgcRacGAP; series mostly up to 80 µM
row,Structure (SMILES),IC50
1,CCc1cc(/C(Cc2ccccn2)=N\O)c(O)cc1O,32.1 µM (active)
2,COc1cc(CN2CCN(Cc3ccc(C(F)(F)F)cc3)CC2)cc(OC)c1OC,inactive
3,COc1cccc(CN2CCN(Cc3cccc(Oc4ccccc4)c3)CC2)c1OC,inactive
4,O=C1CCCCC/C1=N/Nc1ccc(OCc2ccccc2)cc1,inactive
5,Cc1ccc(C(C2=C(O)CC(C)(C)CC2=O)C2C(=O)CC(C)(C)CC2=O)o1 (stereo unspecified),inactive
6,CC1=NN(C(N)=S)C(=O)C1N=Nc1ccc(O)cc1 (stereo unspecified),19.5 µM (active)
7,OCCN(C=NC1=NN(c2cccc(C(F)(F)F)c2)CC1)CCO,42.2 µM (active)
8,CCn1c2ccccc2c2cc(CNCc3ccc(OC)cc3OC)ccc21,inactive
9,Cc1ccc(C(C2=C(O)CC(C)(C)CC2=O)C2C(=O)CC(C)(C)CC2=O)s1 (stereo unspecified),inactive
10,C#CCOCCOCCOCCNc1nc(N2CCN(C(=O)C([C@@H](C)O)n3cc([C@@H](N)CCCCN)nn3)CC2)nc(N2CCN(C(=O)[C@H](CO)n3cc([C@@H](N)C(C)C)nn3)CC2)n1 (stereo partly specified),inactive
11,COC1=C(Nc2ccc(O)cc2)C(=O)c2ccccc2C1=O,30.7 µM (active)
12,Cc1ccc(NC(=O)C2=C(c3ccccc3)S(=O)(=O)CCS2(=O)=O)cc1,inactive
13,CN=c1scc(-c2ccc(F)cc2)n1/N=C/c1ccc(O)c(O)c1,38.6 µM (active)
14,COc1cc(/C=N/NC(=O)c2nonc2C)ccc1O,25.6 µM (active)
15,CCOc1ccccc1NC(=O)C(NCCN(C)C)c1ccccc1 (stereo unspecified),inactive
16,CN(C)c1ccc(NC(=O)COC(=O)CNC(=O)c2cccs2)cc1,55.7 µM (active)
17,Cc1ccccc1OCCn1c(=S)[nH]c2c(N)ncnc21,68.2 µM (active)
18,Cc1ccc(CN2CCN(CC3CC4C=CC3C4)CC2)cc1 (stereo unspecified),inactive
19,CC(=O)N(C1=C(Cl)C(=O)c2ccccc2C1=O)c1ccc(C(=O)O)cc1,inactive
20,Cn1c(=O)[nH]c(=O)c2c1[nH]c(=S)n2CCCc1ccccc1,15.2 µM (active)
21,O=C1C(SCCO)=C(SCCO)C(=O)c2ccccc21,inactive
22,COc1ccc2c(/C=N/Nc3ccc(C(=O)O)cc3)c[nH]c2c1,58.5 µM (active)
23,Cc1cc(C)c(C)c(OCCNCc2ccccc2)c1,inactive
24,COc1cc(-c2nc3cnccn3c2Nc2c(C)cccc2C)ccc1O,52.8 µM (active)
25,Cc1ccc(/C=N/n2c(-c3cccnc3)n[nH]c2=S)s1,43.8 µM (active)
26,O=C1C(=C(I)I)c2ccccc2-c2ccccc21,inactive

row,Structure (SMILES),IC50
1,COc1ccccc1/C=C1/C(=O)N(c2ccccc2)N=C1C,inactive
2,CC(=O)N1CCN(c2ccc(NCc3cccs3)cc2)CC1,14.7 µM (active)
3,COc1cc(/C=N/Nc2nc(N3CCCC3)nc(N3CCCC3)n2)ccc1O,79.1 µM (active)
4,Cc1cc(C)c(OCCCCNCc2ccccc2)c(Cl)c1,inactive
5,N#Cc1ccc(OCC(=O)Nc2ccc(N3CCCC3)cc2)cc1,inactive
6,CCOc1cc(/C=C2\SC(=O)N=C2N)ccc1O,14.3 µM (active)
7,Cc1cc(O)ccc1N=Cc1c(C(F)(F)F)[nH][nH]c1=O,32.8 µM (active)
8,CCn1nc(C)c(Br)c1C(=O)Sc1ccccc1Cl,inactive
9,CCOC(=O)c1c(C)[nH]c(C(=O)CN2CCN(CC)CC2)c1C,inactive
10,CCn1c(C)nc2cc(C(=O)N/N=C/c3ccc(O)cc3)ccc21,81.6 µM (active)
11,Nc1ccc2nc(C3CCCCC3)[nH]c2c1,71.9 µM (active)
12,CC(NCCCOc1cccc2ccccc12)c1ccccc1 (stereo unspecified),inactive
13,COc1cc(/C=C2\SC(=Nc3ccccc3)NC2=O)cc(Cl)c1O,82 µM (active)
14,N#Cc1c(Nc2ccc(Cl)cc2)s[nH]c1=O,inactive
15,Cc1cc(C)c2c(c1)NC(C(=O)O)C1CC=CC21 (stereo unspecified),inactive
16,O=C(CN1CCCCCC1)Nc1nc2ccccc2s1,inactive
17,CCN(Cc1ccccc1)C1CCN(Cc2ccc(SC)cc2)CC1,inactive
18,COCC(C)NCc1ccccc1C (stereo unspecified),inactive
19,CCOC(=O)C1CCN(Cc2cccc(Oc3ccccc3)c2)CC1,inactive
20,COc1cc(/C=N\Nc2cc(=O)n(C)c(=O)n2C)ccc1O,36 µM (active)
21,CN1CCN(C(=O)c2sc(=S)n(-c3ccccc3)c2N)CC1,inactive
22,N#Cc1c(Nc2ccccc2)s[nH]c1=O,inactive
23,Cc1ccc2nc(N(CCCN(C)C)C(=O)c3ccc4ncsc4c3)sc2c1,inactive
24,Cc1ccccc1C(OCC(O)CN1CCN(CCO)CC1)c1ccccc1 (stereo unspecified),inactive
25,O=C(O)c1ccccc1NS(=O)(=O)c1ccc(N/N=C/c2ccc(O)c(O)c2)c([N+](=O)[O-])c1,69.8 µM (active)
26,COc1c(-c2ccc(O)c(O)c2)oc2cc(O)cc(O)c2c1=O,34 µM (active)

row,Structure (SMILES),IC50
1,COc1cc2cc(-c3ccc(O)cc3O)nc(C)c2cc1OC,45.1 µM (active)
2,CCOC(=O)c1c(NC(=O)CN(C)C2CCN(C)CC2)sc(C(=O)Nc2ccccc2)c1C,inactive
3,O=C(O)c1ccc(COc2ccccc2C=C2C(=O)c3ccccc3C2=O)cc1,inactive
4,O=C(CNCc1ccco1)Nc1ccc(Oc2ccccc2)cc1,inactive
5,Oc1ccc(Cc2ccccc2Cl)c(O)c1,60.2 µM (active)
6,Nc1nn2c(-c3ccccc3)cc(=O)[nH]c2c1N=Nc1ccc(O)cc1,70.9 µM (active)
7,CCOc1cc(/C=N\n2nnnc2N)ccc1O,45.1 µM (active)
8,C/C(=N\Nc1nc2ccccc2[nH]1)c1ccc(Cl)s1,37.8 µM (active)
9,Oc1ccc(Cl)cc1C=Nc1ccc2c3c(cccc13)CC2,14.8 µM (active)
10,CC(=O)c1c(C)c(C)c2n1CCn1c(C)ccc1-2,44.7 µM (active)
11,COc1ccccc1-c1cn[nH]c1-c1ccc(O)cc1O,51.4 µM (active)
12,CC(=O)NC(Nc1c(C)n(C)n(-c2ccccc2)c1=O)C(Cl)(Cl)Cl (stereo unspecified),inactive
13,COc1ccc(NC(=O)c2cccc(-c3ccc(O)cc3)c2)cn1,41.2 µM (active)
14,CC(C)NCC(=O)Nc1c2c(nc3ccccc13)CCC2,inactive
15,Cc1cc(N)c2cc(NC(=O)/C=C/c3ccccc3Cl)ccc2n1,inactive
16,O=C(CN1CCc2ccccc2C1)Nc1ccccc1C(F)(F)F,inactive
17,C/C(=N\Nc1nc2ccccc2[nH]1)c1ccc(C)o1,82.2 µM (active)
18,COc1cc(/C=N/NC(=O)c2ccc(-n3cccc3)cc2)ccc1O,22.3 µM (active)
19,O=C(O)c1cc(N2N=C(C(F)(F)F)/C(=C/C=C/c3ccco3)C2=O)ccc1Cl,inactive
20,CCOCCCNC(=O)CN1CCN(c2ccc(F)cc2)CC1,inactive
21,COc1ccc(NCC(O)COc2ccc(C(C)(C)C)cc2)cc1 (stereo unspecified),inactive
22,O=C(O)CCCN1C(=O)/C(=C\c2ccco2)SC1=S,inactive
23,Clc1nssc1=Nc1ccc(Br)cc1,inactive
24,CCCN(CCO)CCCc1ccccc1,inactive
